# Measurements published in PubChem BioAssay.
# Where “and” joins values, the source holds several entries; their conditions need not be identical. Equal values may be shown once. Results filed as inconclusive are left out. Calls of active or inactive are those of the source. Unless noted, the rule behind the calls is not given here.
# Columns and labels:
# [1] = liver-stage malaria parasite load reduction – cell-based, known kinase inhibitor set, luminescence, hepatoma host viability (AID 624392); conditions: Plasmodium liver stage in hepatoma cells, luciferase luminescence, concentration not given here; liver cell % of control: measured here: host liver cell viability; parasite % of control: stronger effect = lower value;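 note: infected cells incubated roughly two days before readout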
# [2] = viability loss in pontine glioma line – cell-based, JHH-DIPG-1, MIPE4.0, CellTiter-Glo, qHTS, dose response (AID 1347062; cut-off not given, nearly all actives have AC50 up to about 27 µM;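 note: cells exposed to compound for two days before readout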); conditions: JHH-DIPG-1 viability, CellTiter-Glo ATP luminescence
# [3] = viability loss in pontine glioma line – cell-based, SU-DIPG-IV, MIPE4.0, CellTiter-Glo, qHTS, dose response (AID 1347063; cut-off not given, nearly all actives have AC50 up to about 30 µM;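 note: compound exposure lasted 48 hours before the viability readout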); conditions: CellTiter-Glo ATP luminescence
# [4] = viability loss in pontine glioma line – cell-based, SU-DIPG-XXV, MIPE5.0, CellTiter-Glo, qHTS, dose response (AID 1347065; cut-off not given, nearly all actives have AC50 up to about 26 µM;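 note: cells exposed to compound for 48 hours before ATP readout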); conditions: CellTiter-Glo ATP luminescence
# [5] = viability loss in pontine glioma line – cell-based, SU-DIPG-XIII, MIPE5.0, CellTiter-Glo, qHTS, dose response (AID 1347064; cut-off not given, nearly all actives have AC50 up to about 23 µM;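 note: cells exposed to compound for 48 hours before the viability read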); conditions: CellTiter-Glo ATP luminescence
# [6] = growth inhibition of DIPG cells – cell-based, MIPE4.0 library, CellTiter-Glo luminescence, qHTS (AID 1347066; cut-off not given, nearly all actives have AC50 up to about 30 µM;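 note: cells exposed to compound for 48 hours before readout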); conditions: SU-DIPG-VI viability, CellTiter-Glo ATP luminescence
# [7] = JHH-DIPG-1 glioma cell viability, MIPE5.0 library, CellTiter-Glo luminescence, qHTS (AID 1347067; cut-off not given, nearly all actives have AC50 up to about 26 µM;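 note: cells exposed to compound for 48 hours before readout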); conditions: JHH-DIPG-1 glioma viability, CellTiter-Glo ATP luminescence
# [8] = growth inhibition of DIPG cells – cell-based, MIPE5.0 library, qHTS (AID 1347068; cut-off not given, nearly all actives have IC50 up to about 30 µM;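 note: cells exposed to compound for 48 hours before viability readout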); conditions: SU-DIPG-XXV viability
Structure (SMILES),liver cell % of control [1],parasite % of control [1],AC50 [2],AC50 [3],AC50 [4],AC50 [5],AC50 [6],AC50 [7],IC50 [8]
CC(C)(N)c1ccc(-c2nc3ccccc3nc2-c2ccccc2)cc1,41.6% and 76.6% and 85.6%,0.22% (inactive) and 84.1% (inactive) and 92.8% (inactive),23.5 µM (active),26.4 µM (active),23.5 µM (active),–,–,–,–
c1cc(N[C@@H]2CCNC2)nc(-c2cnc3ccc(-c4cn[nH]c4)cn23)c1,–,–,11.8 µM (active),14.8 µM (active),16.6 µM (active),14.8 µM (active),18.7 µM (active),16.6 µM (active),11.8 µM (active)
